Whole data set: some 140,000 sequences, median “enrichment ratio after two sorts for PhoP signalling” near 0, cut for the highest 2% near 11. This excerpt belongs to a sample that is enriched for the highest values.
B1: PhoQ; a variant is named by its letters at X, in order, P23837 (parent)
chain: MKKLLRLFFPLSLRVRFLLATAAVVLVLSLAYGMVALIGYSVSFDKTTFRLLRGESNLFYTLAKWENNKLHVELPENIDKQSPTMTLIYDENGQLLWAQRDVPWLMKMIQPDWLKSNGFHEIEADVNDTSLLLSGDHSIQQQLQEVREDDDDAEMTHSVAVNVYPATSRMPKLTIVVVDTIPVELKSSYMVWSWFIYVLSANLLLVIPLLWVAAWWSLRPIEALAKEVRELEEHNRELLNPATTRELTSLVRNLNRLLKSERERYDKYRTTLTDLTHSLKTPLXXLQXXLRSLRSEKMSVSDAEPVMLEQISRISQQIGYYLHRASMRGGTLLSRELHPVAPLLDNLTSALNKVYQRKGVNISLDISPEISFVGEQNDFVEVMGNVLDNACKYCLEFVEISARQTDEHLYIVVEDDGPGIPLSKREVIFDRGQRVDTLRPGQGVGLAVAREITEQYEGKIVAGESMLGGARMEVIFGRQHSAPKDE

Variants of: B1
Assay: enrichment ratio after two sorts for PhoP signalling (ratio (wild type AVST 3.29)); higher = more functional
Conditions: with PhoP (E. coli)

Variant | enrichment ratio
VMEP | ≤ 0.25
SHGD | ≤ 0.25
NFGC | ≤ 0.25
DFHC | ≤ 0.25
QAAF | ≤ 0.25
RPYT | ≤ 0.25
TNAD | ≤ 0.25
ANNT | ≤ 0.25
MNAA | 8.61
TNAA | 13.7
ANLT | 4.56
ANAT | 17.7
HRYS | ≤ 0.25
LMNM | ≤ 0.25
NMWP | ≤ 0.25
SACI | 13.7
SACE | 11.7
KACQ | ≤ 0.25
SACK | 0.562
SAQP | ≤ 0.25
SAAM | 7.53
SAMD | ≤ 0.25
SAPE | ≤ 0.25
SACQ | 13.5
WVWC | ≤ 0.25

Variant | enrichment ratio
YMTW | ≤ 0.25
YYYE | ≤ 0.25
RLRN | ≤ 0.25
SGRV | ≤ 0.25
LQQI | ≤ 0.25
TQRI | ≤ 0.25
KQQI | ≤ 0.25
NHQI | ≤ 0.25
LAQI | ≤ 0.25
TAPA | ≤ 0.25
TQQI | 11.5
TAQI | 23.7
THQI | 24.1
TKQI | 17.5
PTQI | ≤ 0.25
SHQI | ≤ 0.25
IYTC | ≤ 0.25
SRID | ≤ 0.25
LRCL | ≤ 0.25
VTSC | ≤ 0.25
QCKT | ≤ 0.25
MFMN | ≤ 0.25
YQKV | ≤ 0.25
GKEW | ≤ 0.25
KSQI | ≤ 0.25

Variant | enrichment ratio
KAQI | ≤ 0.25
TLQI | 14.7
VMGP | ≤ 0.25
DKIR | ≤ 0.25
PQLM | ≤ 0.25
KNVL | ≤ 0.25
EARA | ≤ 0.25
FQWE | 1.71
AAMY | ≤ 0.25
TDVE | ≤ 0.25
ATME | 7.5
NHME | ≤ 0.25
SHME | ≤ 0.25
AHME | 12.2
LTME | ≤ 0.25
AAME | 30.8
TDME | 11.5
AIME | 1.65
THME | 49
AAPE | ≤ 0.25
YSHD | ≤ 0.25
PTCC | ≤ 0.25
MPHN | ≤ 0.25
RHYV | ≤ 0.25
TAVD | ≤ 0.25

Variant | enrichment ratio
SIIF | 0.435
LTVM | ≤ 0.25
MTIV | ≤ 0.25
FEVM | 11.6
FEVA | ≤ 0.25
MTRM | ≤ 0.25
MTTM | 18.5
MTIM | 25.3
FCVM | ≤ 0.25
MTTD | ≤ 0.25
GTVM | 36.9
MKTM | ≤ 0.25
YTVM | ≤ 0.25
FLDD | ≤ 0.25
FDRW | ≤ 0.25
VFHM | ≤ 0.25
MSQP | ≤ 0.25
KNYG | ≤ 0.25
SCVM | 8.76
HEVA | ≤ 0.25
SEVM | 18.7
GYAL | ≤ 0.25
GLAL | 12.9
IQVM | ≤ 0.25
SLVM | 2.29

Variant | enrichment ratio
HEGM | ≤ 0.25
SAVM | 4.22
PLAL | ≤ 0.25
SQVM | 19.6
HEVM | 24.4
LWIF | ≤ 0.25
NFST | ≤ 0.25
PYQI | ≤ 0.25
GTRE | ≤ 0.25
SHDG | 1.66
MAVM | ≤ 0.25
GIVM | 3.78
NEVM | 7.03
MTVA | ≤ 0.25
LNVM | ≤ 0.25
ITVM | ≤ 0.25
MEVM | 12.9
KYVM | ≤ 0.25
MTVM | 12.8
GNVM | 22.8
STVM | 16.3
MTPM | ≤ 0.25
WVID | ≤ 0.25
KGWL | ≤ 0.25
GFAY | ≤ 0.25

Variant | enrichment ratio
QNPQ | ≤ 0.25
VYSV | ≤ 0.25
IADP | ≤ 0.25
TERG | ≤ 0.25
EIGI | ≤ 0.25
GLSM | 12.3
GLVM | 16.2
GLCK | ≤ 0.25
GLTA | ≤ 0.25
GLTC | ≤ 0.25
GLTI | 11.7
GDSM | 2.79
GLWM | ≤ 0.25
GLSF | 4.58
RFTN | ≤ 0.25
RWLE | ≤ 0.25
LIDA | ≤ 0.25
LWYT | ≤ 0.25
VRCA | ≤ 0.25
SCQC | ≤ 0.25
TMMW | ≤ 0.25
KMMN | ≤ 0.25
TMSQ | 13.5
TMMS | 14.5
TMMD | ≤ 0.25

Variant | enrichment ratio
TMMN | 11.5
TMSA | 15.1
DMMN | ≤ 0.25
TMSR | ≤ 0.25
MMSA | ≤ 0.25
DMSA | ≤ 0.25
TMGK | ≤ 0.25
FINQ | ≤ 0.25
DCDV | ≤ 0.25
ECGF | ≤ 0.25
EREC | ≤ 0.25
TNHL | ≤ 0.25
WDRM | ≤ 0.25
KETS | ≤ 0.25
RLAR | ≤ 0.25
DGIV | ≤ 0.25
KMLV | ≤ 0.25
FDFL | ≤ 0.25
TMGG | 15.7
MMMT | ≤ 0.25
TMTG | 3.06
TMWG | ≤ 0.25
TMVG | ≤ 0.25
DMSI | ≤ 0.25
TMWT | ≤ 0.25

Variant | enrichment ratio
TMMT | 22.9
TMSI | 14.2
TMSK | ≤ 0.25
TMMG | 23.4
TMMV | 4.75
IFIA | ≤ 0.25
IGQM | ≤ 0.25
PWGS | ≤ 0.25
AYGE | ≤ 0.25
THGQ | ≤ 0.25
LATF | ≤ 0.25
VFAS | ≤ 0.25
ESNS | ≤ 0.25
PACG | ≤ 0.25
ITYK | ≤ 0.25
HKVF | ≤ 0.25
KKSE | ≤ 0.25
ILEH | ≤ 0.25
TMWQ | ≤ 0.25
DMQF | ≤ 0.25
TMWH | ≤ 0.25
TMHQ | 15.4
TMHP | ≤ 0.25
TMQF | 16.1

Reference: a collection of fitness landscapes (doi:10.1126/science.1257360)
